Compound activity as filed in PubChem.
ELG1 genotox – induces genotoxicity in HEK293T cells with luciferase-tagged ELG1. Potency, µM (titrated, usually from 46 µM), inactives show at the highest dose activity change, positive = activation, actives largely listed as activators. 330,000 tested, 1.3% active. HEK293T ELG1-luciferase reporter, luminescence, 16 h; also: % of control where 0% means no effect; nearly all actives have a fitted effect of over 60% in size
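Quantitative HTS format in 1536-well plates. HEK293T ELG1-luciferase reporter cells receive test compound and are incubated 16 hr at 37 °C, 5% CO2; ONE-Glo added, 30 min room temperature, then luminescence read.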
SMN2 splice enh – increases expression of the SMN2 splice variant; Potency, µM (series often up to 46.1 µM), for inactives: at the highest dose activity change, positive = activation, usual class: activators; 210,000 tested, 2.8% active; AID 1458; HEK293 SMN2-luciferase splicing reporter, luminescence, 30-36 h; also: % of control where 0% means no effect; nearly all actives have a fitted effect of over 55% in size
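HEK293 cells carry an SMN2 minigene-luciferase reporter in which exon 7 inclusion puts luciferase in frame. Cells were seeded at 2000 cells/well, attached for 10-12 hours, then exposed to compounds for 30-36 hours at 37C before ONE-Glo luminescence.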
FLuc modulator – firefly luciferase modulation, counter-screen for miR-21 project | P08659 | purified FLuc, Km substrates, luminescence inhibition | Potency, µM (top dose mostly 57.5 µM), for the others: at the top dose activity change, negative = inhibition, actives largely listed as inhibitors | 360,000 tested, 6.9% active | AID 588342;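 also: plate controls were vehicle for no effect and reference inhibitor for full effect; nearly all actives have a fitted effect of over 55% in size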
Target sequence (P08659 whole entry, looked up): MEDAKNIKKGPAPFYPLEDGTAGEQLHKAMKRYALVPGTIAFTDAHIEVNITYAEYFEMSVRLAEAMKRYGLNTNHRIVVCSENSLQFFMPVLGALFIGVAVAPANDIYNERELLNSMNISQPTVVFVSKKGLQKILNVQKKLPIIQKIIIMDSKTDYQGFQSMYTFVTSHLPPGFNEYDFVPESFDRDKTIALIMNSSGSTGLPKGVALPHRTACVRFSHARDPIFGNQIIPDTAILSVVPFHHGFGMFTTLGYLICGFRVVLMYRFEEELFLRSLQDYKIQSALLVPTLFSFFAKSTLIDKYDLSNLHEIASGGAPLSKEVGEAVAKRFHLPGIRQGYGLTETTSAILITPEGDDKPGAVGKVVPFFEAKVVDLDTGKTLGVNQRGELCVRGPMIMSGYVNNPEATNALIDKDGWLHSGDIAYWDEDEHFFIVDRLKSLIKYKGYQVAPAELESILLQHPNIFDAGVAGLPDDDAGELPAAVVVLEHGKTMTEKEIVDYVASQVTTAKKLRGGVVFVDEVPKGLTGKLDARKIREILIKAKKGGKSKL
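Purified P. pyralis luciferase, 10 nM final, with Km-level 10 uM D-luciferin and 10 uM ATP in 50 mM Tris acetate pH 7.5, 10 mM Mg acetate, 0.01% Tween-20, 0.05% BSA; 6-point qHTS titration about 60 µM downward; luminescence read.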
NPC1 prom act – activates the NPC1 promoter; AID 485313; Potency, µM (doses to about 9.22 µM), inactives show at the highest dose activation, hits mostly activators; Huh7 NPC1 promoter luciferase reporter, 24 h; 320,000 tested, 2.4% active; also: % of control where 0% means no effect; nearly all actives have a fitted effect of over 60% in size
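Luciferase expression driven by the NPC1 promoter was measured in stably transfected Huh7 cells after a 24 h compound incubation, using a luciferase reagent and a luminescence read.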
Rab9 prom act – activates the Rab9 promoter; Huh7 Rab9 promoter-luciferase reporter, luminescence, 24 h; Potency, µM (doses to about 9.22 µM), without a hit: top-dose activation, negative = inhibition, hits mostly activators; 320,000 tested, 2.8% active; AID 485297; also: % of control where 0% means no effect; nearly all actives have a fitted effect of over 60% in size
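Cell-based reporter: Huh7 stable for Rab9 promoter-driven luciferase, plated in reduced-serum medium with 10% FBS at 1500 cells/well, compound-treated 24 h at 37 °C, luminescence read after 10 min reagent.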
ELG1 repair inh – inhibitors of ELG1-dependent DNA repair in HEK293T cells; HEK293T ELG1-luciferase reporter, luminescence, 16 h; DNA damage induced by 5-fluorouridine; AID 504467; 330,000 tested, 2.3% active; Potency, µM (top dose mostly 46.1 µM), for the others: at the highest dose activity change, negative = inhibition, most hits filed as inhibitors; also: % is scaled to controls: 0 for no effect and ±100 for the full control effect; nearly all actives have a fitted effect of over 55% in size
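Overnight (16 hr) co-exposure of 2,000 cells/well to 5-fluorouridine and compound at 37 °C preceded detection. Luciferase was quantified via ONE-Glo luminescence; loss of signal denotes inhibition.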
Starred values were filed as active, the others as inactive; ? = inconclusive; · = not tested or not shown. Sampled rows, rich in hits. Any-hit rate of the full collection: about 9.3%. Calls follow the shape of the dose curve; as a rule, active = well fitted curve in the direction sought with a large enough effect; inconclusive = small, poorly fitted or top-dose-only effect, or another doubt; inactive = no such curve, though single readings can be large; an effect the other way counts as inactive or inconclusive. Potency is read from the fitted curve at half-maximal effect.

SMILES | ELG1 genotox | SMN2 splice enh | FLuc modulator | NPC1 prom act | Rab9 prom act | ELG1 repair inh
CCOc1ccccc1NC(=O)CSc1c2c(nc3ccc(Cl)cc13)CCCC2 | · | 4% | -3% | · | · | ·
CCn1nc(C(=O)OCC(=O)c2ccc3c(c2)OCCO3)c2ccccc2c1=O | -1% | -7% | 2.4µM* | 0% | -6% | 0%
Cc1nc2ccc(C(=O)Nc3cccc([N+](=O)[O-])c3)cc2s1 | 12% | ? | ? | ? | ? | -23%
COc1cccc(C(=O)/C=C2\Sc3ccccc3N2C)c1 | 1.5µM* | 6.3µM* | 1.1µM* | 0.71µM* | 0.89µM* | ?
COC1=CC(=O)C(O)=C/C1=C\C=C\c1ccccc1 | · | -20% | · | · | · | ·
Cc1ccc(S(=O)(=O)CCC(=O)Nc2nccs2)cc1 | -6% | -9% | 6% | 0% | 0% | -5%
Cc1cc(C(C)(C)C)nc2[nH]n(-c3ccccc3)c(=O)c12 | -7% | -22% | ? | 2% | -2% | ?
Cc1nn2c(-c3ccccc3)ccnc2c1Br | 2% | · | -15% | -4% | -11% | 20%
Cc1nnc(C)n1/N=C/c1ccc2c(c1)OCCO2 | ? | 14% | 2% | 0% | 0% | ?
Cc1ccc(CNC(=O)Nc2cccs2)cc1 | 14% | 16µM* | 12µM* | ? | ? | ?
CC(C)CCNC(=O)NC(=O)COC(=O)C1=COCCO1 | -1% | -2% | 0% | -1% | 5% | 1%
O=[N+]([O-])c1ccc(/C=N/NC2=NS(=O)(=O)c3ccccc32)cc1 | 3% | 8% | 15µM* | -5% | -1% | 30%
Cc1onc(-c2ccccc2)c1C(=O)OCCOc1ccc([N+](=O)[O-])cc1[N+](=O)[O-] | -3% | · | 2% | -12% | -11% | 15µM*
Cc1cc(NC(=O)c2ccc3nc(-c4ccccc4)c(-c4ccccc4)nc3c2)no1 | 11% | 19% | 0% | -7% | -8% | -10%
CCN1C(=O)[C@@H]2[C@@H](c3ccc(-c4ccc(Cl)c(Cl)c4)cc3)N3CCCC[C@@]3(C(=O)OC)[C@@H]2C1=O | 1% | · | 0% | -8% | -3% | 2%
CC(=O)Nc1ccc(S(=O)(=O)Nc2cc(C)ccn2)cc1 | 1% | 7% | -1% | -2% | 1% | 8%
O=C(N/N=C/c1cc([N+](=O)[O-])ccc1O)c1ccc(COc2ccc3c(c2)CCC3)o1 | 0% | · | -1% | -31% | ? | 6.5µM*
CCOCC(=O)OCC(=O)NC12CC3CC(CC(C3)C1)C2 | 3% | -7% | -3% | -6% | -6% | 7%
COc1ccc(/C=N/Nc2cc(C)nc(N3CCOCC3)n2)c(OC)c1 | 6% | · | 2.4µM* | 0% | 0% | 6%
COC(=O)CSc1nc(N)c2c3c(sc2n1)CCCC3 | 13% | · | 9.5µM* | 1% | 5% | 24%
O=C(NC1CCCC1)c1cccnc1N1CCCCCC1 | 2% | -5% | -2% | 0% | -3% | -6%
Nc1cccc(-c2nc3ccccc3[nH]2)c1 | ? | 13µM* | 13µM* | 2.8µM* | 4µM* | ?
Cc1ccc(NC(=O)CO/N=C(\N)c2ccccc2)cc1C | 5% | · | · | · | · | 0%
N#CCCN(CCC#N)S(=O)(=O)c1ccc(C(=O)Nc2nc(-c3ccccc3)c(C(=O)c3ccccc3)s2)cc1 | -1% | · | 0% | 7% | -2% | ?
CCn1c(SCC(=O)Nc2c(C#N)cnn2-c2ccccc2)nnc1-c1cccs1 | -2% | · | 0% | 2% | -4% | -3%
COc1cccc2cc(C(=O)NCc3ccc(Cl)cc3)c(=N)oc12 | -7% | · | ? | -8% | 0% | 22%
